Targets with a hit are over-represented here; the source holds about 8,800 in all. About 0.5% of all pairs of compound and target were hits.
Columns and labels:
Test in all cases: log2 fold change, soluble protein after heating vs DMSO (PISA); higher = thermal stabilisation; K562 lysate, 10 uM; active = over 0.2 and 3.5 SD of the protein, either way, in both replicates (recomputed)
ibrutinib = compound: C=CC(=O)N1CCC[C@@H](n2nc(-c3ccc(Oc4ccccc4)cc3)c3c(N)ncnc32)C1 [ibrutinib]
In short: (§1)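 Following dounce homogenisation of K562 pellets in PBS pH 7.4 with 1 mM MgCl2, crude extract at 1 mg/mL protein was incubated for 30 min with 10 μM compound. Aliquots were then heated for 3 min over 48°C-58°C and pooled, NP-40 was added to 0.5% at 4°C, and soluble protein was recovered as the supernatant at 21,000xg for 90 min. Channel-sum-equalised TMTpro 16plex LC-MS/MS quantified this protein. Each value, from duplicates, is a log-two fold change in thermal stability relative to solvent controls.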

[1] = compound: CC(=O)c1cnc2ccc(-c3cc(Cl)c(O)c(Cl)c3)nc2c1N[C@H]1CC[C@H](CN(C)C)CC1
In short: as §1

ralimetinib = compound: CC(C)(C)Cn1c(N)nc2ccc(-c3[nH]c(C(C)(C)C)nc3-c3ccc(F)cc3)nc21 [ralimetinib]
In short: as §1

[2] = compound: CC(C)(O)CC(=O)NCCn1ccc2ncnc(Nc3ccc(Oc4cccc(C(F)(F)F)c4)c(Cl)c3)c21
In short: as §1

[3] = compound: CC(C)C1=C2N=C(C=C(N2N=C1)NCC3=CC=CC=C3)NCCCCCCN
In short: as §1

[4] = compound: CC1=C(C(CC(=O)N1)C2=CC=C(C=C2)C(F)(F)F)C(=O)NC3=C(C=C4C(=C3)C=NN4)F
In short: as §1

[5] = compound: CC1=C(C2=C(C=C1)C(=O)C3=CC=CC=C3N2CCCN)C
In short: as §1

[6] = compound: CC1=C(C=C(C=C1)NC(=O)C2=CC(=CC=C2)C(C)(C)C#N)NC3=CC4=C(C=C3)N=CN(C4=O)C
In short: as §1

[7] = compound: CC1=C(C=C(C=C1)NC(=O)C2=CC(=CC=C2)N(C)C)NC(=O)C3=CC=C(C=C3)O
In short: as §1

[8] = compound: CC1=CC=C(C=C1)SC2=C3C=C(SC3=CN=C2)C(=O)N
In short: as §1

vemurafenib = compound: CCCS(=O)(=O)Nc1ccc(F)c(C(=O)c2c[nH]c3ncc(-c4ccc(Cl)cc4)cc23)c1F [vemurafenib]
In short: as §1

[9] = compound: CCCS(=O)(=O)Nc1ccc(F)c(C(=O)c2c[nH]c3ncc(Cl)cc23)c1F
In short: as §1

barasertib = compound: CCN(CCCOc1ccc2c(Nc3cc(CC(=O)Nc4cccc(F)c4)[nH]n3)ncnc2c1)CCOP(=O)(O)O [barasertib]
In short: as §1

[10] = compound: CC[C@@H]1C(=O)N(C)c2cnc(Nc3ccc(C(=O)NC4CCN(C)CC4)cc3OC)nc2N1C1CCCC1
In short: as §1

volasertib = compound: CC[C@@H]1C(=O)N(C)c2cnc(Nc3ccc(C(=O)N[C@H]4CC[C@H](N5CCN(CC6CC6)CC5)CC4)cc3OC)nc2N1C(C)C [volasertib]
In short: as §1

[11] = compound: CCn1c(C(=O)N(C2CC2)C2CC2)cc2c3c(ncn3C)c(Nc3cc(C)n(C)n3)nc21
In short: as §1

[12] = compound: CCn1cc(-c2ccnc3[nH]c(-c4cccc(CN(C)C)c4)cc23)c(-c2ccc(NC(=O)N(C)C)cc2)n1
In short: as §1

[13] = compound: CN1CCC(CNc2ccc3ncc(-c4cccc(OC(F)(F)F)c4)n3n2)CC1
In short: as §1

saracatinib = compound: CN1CCN(CCOc2cc(OC3CCOCC3)c3c(Nc4c(Cl)ccc5c4OCO5)ncnc3c2)CC1 [saracatinib]
In short: as §1

sotrastaurin = compound: CN1CCN(c2nc(C3=C(c4c[nH]c5ccccc45)C(=O)NC3=O)c3ccccc3n2)CC1 [sotrastaurin]
In short: as §1

Chain of UniProt Q86XK3 (Q86XK3 whole entry, looked up): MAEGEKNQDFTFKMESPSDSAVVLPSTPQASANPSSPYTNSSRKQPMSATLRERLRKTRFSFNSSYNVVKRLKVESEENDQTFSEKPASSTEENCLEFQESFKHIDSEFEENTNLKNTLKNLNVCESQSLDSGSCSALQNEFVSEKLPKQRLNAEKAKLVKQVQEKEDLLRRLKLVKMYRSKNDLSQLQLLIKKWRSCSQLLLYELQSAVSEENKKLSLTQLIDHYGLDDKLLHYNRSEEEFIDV
Chain of UniProt P61011 (P61011 whole entry, looked up): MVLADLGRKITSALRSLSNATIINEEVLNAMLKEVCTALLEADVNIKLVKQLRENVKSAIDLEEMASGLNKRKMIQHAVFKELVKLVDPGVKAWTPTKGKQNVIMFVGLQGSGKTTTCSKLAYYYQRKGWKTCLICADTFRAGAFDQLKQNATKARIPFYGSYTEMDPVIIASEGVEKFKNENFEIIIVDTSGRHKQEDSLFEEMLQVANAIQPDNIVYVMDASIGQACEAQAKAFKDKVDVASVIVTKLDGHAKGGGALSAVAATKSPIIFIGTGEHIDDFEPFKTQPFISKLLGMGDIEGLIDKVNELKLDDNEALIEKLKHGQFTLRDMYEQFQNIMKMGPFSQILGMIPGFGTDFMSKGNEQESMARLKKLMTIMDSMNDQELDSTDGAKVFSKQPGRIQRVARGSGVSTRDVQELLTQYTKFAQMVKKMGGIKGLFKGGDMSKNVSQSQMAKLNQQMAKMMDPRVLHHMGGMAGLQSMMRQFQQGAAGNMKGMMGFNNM
Chain of UniProt O15198 (O15198 whole entry, looked up): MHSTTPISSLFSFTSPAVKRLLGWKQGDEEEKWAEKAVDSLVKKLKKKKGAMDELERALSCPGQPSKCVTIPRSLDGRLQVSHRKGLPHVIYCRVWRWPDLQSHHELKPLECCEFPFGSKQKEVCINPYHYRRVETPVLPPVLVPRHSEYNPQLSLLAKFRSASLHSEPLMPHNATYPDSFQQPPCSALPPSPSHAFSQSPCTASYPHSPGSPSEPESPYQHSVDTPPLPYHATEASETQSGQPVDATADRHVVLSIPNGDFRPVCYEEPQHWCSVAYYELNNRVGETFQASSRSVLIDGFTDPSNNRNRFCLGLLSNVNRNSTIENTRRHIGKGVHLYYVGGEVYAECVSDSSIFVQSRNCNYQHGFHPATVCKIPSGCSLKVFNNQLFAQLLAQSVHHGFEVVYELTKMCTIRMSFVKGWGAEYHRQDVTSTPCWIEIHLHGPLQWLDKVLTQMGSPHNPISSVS
Chain of UniProt P41440 (P41440 whole entry, looked up): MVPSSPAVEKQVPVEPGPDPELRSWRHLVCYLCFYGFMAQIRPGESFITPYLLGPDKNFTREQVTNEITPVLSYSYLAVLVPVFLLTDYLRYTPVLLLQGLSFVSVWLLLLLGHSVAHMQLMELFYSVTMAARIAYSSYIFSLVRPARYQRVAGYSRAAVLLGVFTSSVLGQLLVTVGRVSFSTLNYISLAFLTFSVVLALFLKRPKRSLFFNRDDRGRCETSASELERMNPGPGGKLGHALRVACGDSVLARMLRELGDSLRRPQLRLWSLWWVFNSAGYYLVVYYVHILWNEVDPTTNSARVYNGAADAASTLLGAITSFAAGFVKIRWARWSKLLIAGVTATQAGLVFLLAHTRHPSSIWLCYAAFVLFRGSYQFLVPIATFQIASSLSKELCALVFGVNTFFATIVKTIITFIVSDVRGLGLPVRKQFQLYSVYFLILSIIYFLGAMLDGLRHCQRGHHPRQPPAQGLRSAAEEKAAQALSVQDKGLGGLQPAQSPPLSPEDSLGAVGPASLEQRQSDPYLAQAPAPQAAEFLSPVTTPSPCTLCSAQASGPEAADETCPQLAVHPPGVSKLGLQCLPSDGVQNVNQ
Chain of UniProt O00161 (O00161 whole entry, looked up): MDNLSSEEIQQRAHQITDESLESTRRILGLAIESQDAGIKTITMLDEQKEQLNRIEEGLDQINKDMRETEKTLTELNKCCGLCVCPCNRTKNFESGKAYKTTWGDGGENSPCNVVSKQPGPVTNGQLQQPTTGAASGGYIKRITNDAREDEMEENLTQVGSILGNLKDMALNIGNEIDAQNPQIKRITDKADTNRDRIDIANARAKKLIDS
Chain of UniProt Q9HBM1 (Q9HBM1 whole entry, looked up): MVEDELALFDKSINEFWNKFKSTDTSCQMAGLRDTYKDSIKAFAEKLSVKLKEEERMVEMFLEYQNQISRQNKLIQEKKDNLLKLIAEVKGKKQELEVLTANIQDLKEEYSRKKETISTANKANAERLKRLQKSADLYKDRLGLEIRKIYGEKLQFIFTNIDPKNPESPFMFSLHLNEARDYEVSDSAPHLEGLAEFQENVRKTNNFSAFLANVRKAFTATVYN
Chain of UniProt Q7L8J4 (Q7L8J4 whole entry, looked up): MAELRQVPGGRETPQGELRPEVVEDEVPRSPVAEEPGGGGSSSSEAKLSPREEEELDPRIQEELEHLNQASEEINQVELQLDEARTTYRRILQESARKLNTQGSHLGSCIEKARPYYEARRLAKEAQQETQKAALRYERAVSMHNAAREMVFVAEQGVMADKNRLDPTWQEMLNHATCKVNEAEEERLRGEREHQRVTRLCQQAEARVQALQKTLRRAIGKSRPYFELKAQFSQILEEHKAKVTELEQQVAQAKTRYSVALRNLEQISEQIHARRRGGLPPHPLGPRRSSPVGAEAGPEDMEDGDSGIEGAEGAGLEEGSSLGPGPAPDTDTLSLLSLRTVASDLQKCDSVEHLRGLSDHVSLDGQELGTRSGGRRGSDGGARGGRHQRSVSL
Chain of UniProt Q86XZ4 (Q86XZ4 whole entry, looked up): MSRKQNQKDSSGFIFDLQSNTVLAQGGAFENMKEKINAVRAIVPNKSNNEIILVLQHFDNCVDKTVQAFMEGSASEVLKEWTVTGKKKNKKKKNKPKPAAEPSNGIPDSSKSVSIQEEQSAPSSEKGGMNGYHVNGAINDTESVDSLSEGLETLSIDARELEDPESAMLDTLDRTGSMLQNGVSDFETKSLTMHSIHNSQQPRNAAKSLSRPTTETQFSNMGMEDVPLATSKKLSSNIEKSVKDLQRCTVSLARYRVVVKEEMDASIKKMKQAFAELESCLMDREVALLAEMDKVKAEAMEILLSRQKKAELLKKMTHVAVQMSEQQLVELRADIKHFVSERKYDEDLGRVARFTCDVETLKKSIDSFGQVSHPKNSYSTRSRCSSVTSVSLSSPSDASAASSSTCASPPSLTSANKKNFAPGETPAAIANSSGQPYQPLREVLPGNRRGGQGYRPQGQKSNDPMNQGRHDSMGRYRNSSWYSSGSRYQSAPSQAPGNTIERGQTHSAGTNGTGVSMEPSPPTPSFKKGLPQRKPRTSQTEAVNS
Chain of UniProt Q96R06 (Q96R06 whole entry, looked up): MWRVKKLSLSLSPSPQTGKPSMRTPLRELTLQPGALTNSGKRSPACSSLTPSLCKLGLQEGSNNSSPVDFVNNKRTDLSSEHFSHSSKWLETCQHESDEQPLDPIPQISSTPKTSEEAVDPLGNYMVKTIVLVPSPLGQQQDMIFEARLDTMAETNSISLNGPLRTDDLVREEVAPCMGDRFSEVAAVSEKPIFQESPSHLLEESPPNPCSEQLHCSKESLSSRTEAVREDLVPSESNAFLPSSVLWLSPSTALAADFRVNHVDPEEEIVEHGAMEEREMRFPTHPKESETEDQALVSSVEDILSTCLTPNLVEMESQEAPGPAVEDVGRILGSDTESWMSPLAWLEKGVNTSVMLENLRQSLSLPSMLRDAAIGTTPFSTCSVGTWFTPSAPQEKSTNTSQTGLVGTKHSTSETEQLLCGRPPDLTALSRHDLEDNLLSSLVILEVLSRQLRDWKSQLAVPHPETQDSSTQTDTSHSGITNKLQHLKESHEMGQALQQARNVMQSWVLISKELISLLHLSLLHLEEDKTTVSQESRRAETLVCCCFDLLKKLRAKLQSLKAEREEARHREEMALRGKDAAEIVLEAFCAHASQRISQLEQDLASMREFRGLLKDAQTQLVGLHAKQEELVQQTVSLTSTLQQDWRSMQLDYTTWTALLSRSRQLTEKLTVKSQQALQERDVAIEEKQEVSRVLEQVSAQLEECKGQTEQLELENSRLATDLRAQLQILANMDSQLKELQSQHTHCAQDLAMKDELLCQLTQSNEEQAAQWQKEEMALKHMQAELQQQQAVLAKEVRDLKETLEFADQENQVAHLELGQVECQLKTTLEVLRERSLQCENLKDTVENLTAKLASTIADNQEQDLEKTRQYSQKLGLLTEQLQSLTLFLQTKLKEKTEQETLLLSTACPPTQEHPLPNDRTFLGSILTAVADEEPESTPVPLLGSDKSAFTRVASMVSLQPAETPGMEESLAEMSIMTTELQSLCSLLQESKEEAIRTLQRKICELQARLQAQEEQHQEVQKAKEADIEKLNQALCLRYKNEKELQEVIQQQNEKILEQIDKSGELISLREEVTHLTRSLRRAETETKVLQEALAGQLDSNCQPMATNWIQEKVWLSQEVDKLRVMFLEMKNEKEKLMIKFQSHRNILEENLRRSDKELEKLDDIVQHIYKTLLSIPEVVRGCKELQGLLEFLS
Chain of UniProt Q96KF7 (Q96KF7 whole entry, looked up): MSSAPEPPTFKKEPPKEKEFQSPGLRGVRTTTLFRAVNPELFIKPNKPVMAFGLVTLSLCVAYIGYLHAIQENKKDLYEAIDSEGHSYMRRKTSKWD
Chain of UniProt Q01130 (Q01130 whole entry, looked up): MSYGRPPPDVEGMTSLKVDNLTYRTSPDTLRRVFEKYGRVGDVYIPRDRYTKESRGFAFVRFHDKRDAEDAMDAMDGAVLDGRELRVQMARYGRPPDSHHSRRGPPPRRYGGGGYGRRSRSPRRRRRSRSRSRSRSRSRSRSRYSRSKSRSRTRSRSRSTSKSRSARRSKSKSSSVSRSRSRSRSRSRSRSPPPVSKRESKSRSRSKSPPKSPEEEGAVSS
Chain of UniProt P31947 (P31947 whole entry, looked up): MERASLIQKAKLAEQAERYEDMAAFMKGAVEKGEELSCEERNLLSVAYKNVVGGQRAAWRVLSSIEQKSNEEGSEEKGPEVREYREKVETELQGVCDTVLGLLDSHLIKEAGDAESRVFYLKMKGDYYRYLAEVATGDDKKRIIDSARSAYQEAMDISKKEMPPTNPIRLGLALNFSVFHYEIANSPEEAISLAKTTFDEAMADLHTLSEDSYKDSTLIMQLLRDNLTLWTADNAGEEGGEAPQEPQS

Target	log2 fold change (ibrutinib)	log2 fold change [1]	log2 fold change (ralimetinib)	log2 fold change [2]	log2 fold change [3]	log2 fold change [4]	log2 fold change [5]	log2 fold change [6]	log2 fold change [7]	log2 fold change [8]	log2 fold change (vemurafenib)	log2 fold change [9]	log2 fold change (barasertib)	log2 fold change [10]	log2 fold change (volasertib)	log2 fold change [11]	log2 fold change [12]	log2 fold change [13]	log2 fold change (saracatinib)	log2 fold change (sotrastaurin)
SPAG5 (UniProt Q96R06)	-0.005 (inactive)	0.039 (inactive)	-0.001 (inactive)	0.017 (inactive)	-0.013 (inactive)	0.03 (inactive)	-0.024 (inactive)	-0.024 (inactive)	0.008 (inactive)	-0.005 (inactive)	-0.007 (inactive)	0.04 (inactive)	0.025 (inactive)	-0.016 (inactive)	-0.004 (inactive)	-0.01 (inactive)	-0.004 (inactive)	-0.174 (inactive)	0.004 (inactive)	0.009 (inactive)
SRSF2 (UniProt Q01130)	0.021 (inactive)	-0.009 (inactive)	0.034 (inactive)	-0.065 (inactive)	-0.013 (inactive)	-0.021 (inactive)	-0.015 (inactive)	0.016 (inactive)	0.028 (inactive)	-0.018 (inactive)	-0.001 (inactive)	-0.014 (inactive)	-0.007 (inactive)	0.02 (inactive)	0.002 (inactive)	-0.065 (inactive)	-0.232 (inactive)	0.153 (inactive)	0.033 (inactive)	0.024 (inactive)
SH3BP5L (UniProt Q7L8J4)	0.007 (inactive)	0.013 (inactive)	-0.024 (inactive)	-0.035 (inactive)	0.032 (inactive)	0.009 (inactive)	-0.02 (inactive)	0.021 (inactive)	-0.017 (inactive)	-0.045 (inactive)	0.078 (inactive)	0.02 (inactive)	-0.029 (inactive)	0.011 (inactive)	0.013 (inactive)	-0.011 (inactive)	-0.014 (inactive)	0.072 (inactive)	0.05 (inactive)	0 (inactive)
SMAD9 (UniProt O15198)	-0.025 (inactive)	-0.018 (inactive)	-0.034 (inactive)	0.029 (inactive)	0.021 (inactive)	-0.038 (inactive)	0.079 (inactive)	-0.028 (inactive)	-0.072 (inactive)	-0.029 (inactive)	-0.045 (inactive)	-0.003 (inactive)	0.032 (inactive)	-0.011 (inactive)	0.024 (inactive)	0.111 (inactive)	0.021 (inactive)	0.048 (inactive)	0.08 (inactive)	0.007 (inactive)
SPC25 (UniProt Q9HBM1)	0 (inactive)	-0.058 (inactive)	-0.038 (inactive)	0.015 (inactive)	-0.002 (inactive)	-0.032 (inactive)	-0.017 (inactive)	0.016 (inactive)	0.002 (inactive)	0.006 (inactive)	0.011 (inactive)	-0.008 (inactive)	0.036 (inactive)	0.006 (inactive)	-0.019 (inactive)	0.012 (inactive)	-0.083 (inactive)	-0.004 (inactive)	0.013 (inactive)	-0.013 (inactive)
STK24 (UniProt B4DR80)	0.024 (inactive)	0.218 (active)	0.005 (inactive)	0.024 (inactive)	0.001 (inactive)	-0.019 (inactive)	-0.019 (inactive)	-0.018 (inactive)	-0.019 (inactive)	-0.018 (inactive)	0.009 (inactive)	0.005 (inactive)	0 (inactive)	-0.03 (inactive)	-0.017 (inactive)	0.005 (inactive)	0.02 (inactive)	-0.007 (inactive)	0.005 (inactive)	0.046 (inactive)
SPATS2 (UniProt Q86XZ4)	-0.06 (inactive)	-0.069 (inactive)	-0.018 (inactive)	0.03 (inactive)	0.111 (inactive)	0.077 (inactive)	-0.061 (inactive)	-0.007 (inactive)	-0.046 (inactive)	-0.001 (inactive)	-0.013 (inactive)	0.032 (inactive)	0.071 (inactive)	-0.175 (inactive)	-0.041 (inactive)	0.128 (inactive)	0.144 (inactive)	0.038 (inactive)	-0.12 (inactive)	0.031 (inactive)
SMTN isoform 6 (UniProt P53814)	-0.03 (inactive)	-0.072 (inactive)	-0.02 (inactive)	-0.004 (inactive)	-0.009 (inactive)	0.074 (inactive)	-0.013 (inactive)	0.054 (inactive)	0.05 (inactive)	0.135 (inactive)	0.021 (inactive)	0.061 (inactive)	0.018 (inactive)	-0.007 (inactive)	-0.078 (inactive)	-0.026 (inactive)	-0.036 (inactive)	-0.006 (inactive)	0.013 (inactive)	-0.051 (inactive)
SFN (UniProt P31947)	0.015 (inactive)	0.01 (inactive)	-0.002 (inactive)	0.035 (inactive)	0.016 (inactive)	0.045 (inactive)	0.031 (inactive)	-0.036 (inactive)	-0.004 (inactive)	-0.021 (inactive)	-0.038 (inactive)	0.003 (inactive)	-0.025 (inactive)	0.006 (inactive)	0.029 (inactive)	0.023 (inactive)	0.521 (active)	-0.084 (inactive)	-0.003 (inactive)	-0.01 (inactive)
SFR1 isoform 2 (UniProt Q86XK3)	0.023 (inactive)	-0.006 (inactive)	0.003 (inactive)	-0.012 (inactive)	-0.005 (inactive)	-0.006 (inactive)	0.041 (inactive)	0.026 (inactive)	0.06 (inactive)	0.016 (inactive)	-0.031 (inactive)	-0.037 (inactive)	0.024 (inactive)	0.028 (inactive)	0.022 (inactive)	0.013 (inactive)	-0.087 (inactive)	-0.119 (inactive)	-0.04 (inactive)	0.085 (inactive)
SPIRE1 (UniProt Q08AE8)	0.082 (inactive)	-0.031 (inactive)	-0.028 (inactive)	0.011 (inactive)	-0.014 (inactive)	-0.069 (inactive)	0.002 (inactive)	0.014 (inactive)	0.016 (inactive)	-0.05 (inactive)	0.009 (inactive)	0.05 (inactive)	0.023 (inactive)	0.051 (inactive)	-0.016 (inactive)	0.003 (inactive)	-0.298 (inactive)	0.077 (inactive)	0.017 (inactive)	0.089 (inactive)
SNAP23 (UniProt O00161)	0.021 (inactive)	-0.003 (inactive)	-0.01 (inactive)	0.01 (inactive)	-0.04 (inactive)	-0.015 (inactive)	0.045 (inactive)	0.015 (inactive)	-0.013 (inactive)	0.011 (inactive)	0.013 (inactive)	-0.025 (inactive)	0.041 (inactive)	-0.009 (inactive)	0.034 (inactive)	0.033 (inactive)	0.025 (inactive)	0.014 (inactive)	-0.011 (inactive)	-0.001 (inactive)
SMIM8 (UniProt Q96KF7)	0.073 (inactive)	-0.02 (inactive)	0.059 (inactive)	-0.136 (inactive)	-0.095 (inactive)	-0.025 (inactive)	-0.128 (inactive)	0.038 (inactive)	0.053 (inactive)	-0.006 (inactive)	0.037 (inactive)	0.048 (inactive)	0.088 (inactive)	-0.003 (inactive)	0.012 (inactive)	0.057 (inactive)	-0.382 (active)	0.177 (inactive)	-0.071 (inactive)	-0.027 (inactive)
SRP54 (UniProt P61011)	-0.039 (inactive)	-0.023 (inactive)	0.031 (inactive)	0.015 (inactive)	0.036 (inactive)	0.034 (inactive)	-0.069 (inactive)	-0.021 (inactive)	0.007 (inactive)	-0.009 (inactive)	0.02 (inactive)	-0.024 (inactive)	0 (inactive)	0.068 (inactive)	-0.024 (inactive)	0.017 (inactive)	-0.059 (inactive)	0.006 (inactive)	0.043 (inactive)	0.028 (inactive)
SLC19A1 (UniProt P41440)	0.049 (inactive)	0.013 (inactive)	-0.004 (inactive)	-0.054 (inactive)	-0.019 (inactive)	0.019 (inactive)	-0.044 (inactive)	0.009 (inactive)	0.004 (inactive)	-0.003 (inactive)	0.028 (inactive)	-0.005 (inactive)	0.059 (inactive)	0.014 (inactive)	0.047 (inactive)	-0.036 (inactive)	-0.203 (inactive)	0.165 (inactive)	0.019 (inactive)	0.025 (inactive)
